Potency and affinity values are given separately. The source made the active and inactive calls.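 The calls were made as follows: active = peak inhibition of the KCNQ2 potassium channel over 30% at some tested dose, with a fitted dose response curve; inactive = no inhibition at any dose, or no curve fitted.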
These compounds were tested against Potassium voltage-gated channel subfamily KQT member 2 (Rattus norvegicus) (UniProt O88943) (assay: KCNQ2 channel inhibition, SAR follow-up, selectivity assay for TASK1 inhibitor project, cell-based, FluxOR thallium flux, concentration-response (AID 652192)). Settings: KCNQ2 cell line, FluxOR thallium flux fluorescence; series mostly up to 30 µM; flux ratio, lower = inhibition: at the top concentration.
Chain of Potassium voltage-gated channel subfamily KQT member 2 (Rattus norvegicus) (O88943 whole entry, looked up): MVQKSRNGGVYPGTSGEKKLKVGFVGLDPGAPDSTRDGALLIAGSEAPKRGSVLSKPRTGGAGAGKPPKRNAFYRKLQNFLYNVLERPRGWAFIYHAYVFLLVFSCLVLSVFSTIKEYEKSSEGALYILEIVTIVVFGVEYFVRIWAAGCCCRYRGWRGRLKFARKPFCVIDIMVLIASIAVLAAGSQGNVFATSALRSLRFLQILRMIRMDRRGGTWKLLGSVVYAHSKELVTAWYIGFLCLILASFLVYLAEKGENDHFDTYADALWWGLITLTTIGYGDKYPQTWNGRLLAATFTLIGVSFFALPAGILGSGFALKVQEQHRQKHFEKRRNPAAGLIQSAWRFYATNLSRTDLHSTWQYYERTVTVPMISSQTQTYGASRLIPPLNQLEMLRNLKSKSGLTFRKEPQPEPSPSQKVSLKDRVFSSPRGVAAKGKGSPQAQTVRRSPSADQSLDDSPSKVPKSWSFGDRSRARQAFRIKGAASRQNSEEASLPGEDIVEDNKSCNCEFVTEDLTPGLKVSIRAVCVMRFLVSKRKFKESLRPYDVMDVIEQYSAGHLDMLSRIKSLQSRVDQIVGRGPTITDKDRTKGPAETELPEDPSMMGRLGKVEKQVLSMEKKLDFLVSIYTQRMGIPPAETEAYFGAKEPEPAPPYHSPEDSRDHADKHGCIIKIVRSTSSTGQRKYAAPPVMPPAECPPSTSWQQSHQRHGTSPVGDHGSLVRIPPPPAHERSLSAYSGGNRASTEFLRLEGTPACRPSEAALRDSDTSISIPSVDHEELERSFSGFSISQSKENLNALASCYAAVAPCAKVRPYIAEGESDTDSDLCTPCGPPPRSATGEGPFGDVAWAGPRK

Flux ratio, lower = inhibition, inactive:
COc1ccccc1NC(=O)c1cccc(NC(=O)c2ccccc2OC)c1 0.172
O=C(Nc1cccc(NC(=O)c2cccnc2)c1)c1ccccc1 0.219
Cc1cccc(C(=O)Nc2cccc(NC(=O)c3cccc(Cl)c3)c2)c1 0.163
O=C(Nc1cccc(NC(=O)c2cccc(Cl)c2)c1)c1ccccc1 0.143
CCOc1ccccc1NC(=O)c1cccc(NC(=O)c2ccccc2OC)c1 0.179
CC(C)(C)c1ccc(C(=O)Nc2cccc(NC(=O)c3ccccc3)c2)cc1 0.169
O=C(Nc1cccc(NC(=O)c2cccc(C(F)(F)F)c2)c1)c1ccccc1 0.145
Cc1cccc(C(=O)Nc2cccc(NC(=O)C3CCCCC3)c2)c1 0.167
CCOc1ccccc1C(=O)Nc1cccc(NC(=O)c2ccccc2C(F)(F)F)c1 0.177
O=C(Nc1cccc(NC(=O)c2ccccc2C(F)(F)F)c1)c1ccccc1 0.219
CCOc1ccccc1NC(=O)c1cccc(NC(=O)c2ccc(C)cc2)c1 0.18
CCOc1ccccc1NC(=O)c1cccc(NC(=O)C(C)(C)C)c1 0.181
CC(C)c1ccccc1C(=O)Nc1cccc(NC(=O)c2ccccc2OC(F)(F)F)c1 0.173
COc1ccccc1C(=O)Nc1cccc(NC(=O)c2ccccc2OC(F)(F)F)c1 0.183
CCOc1ccccc1NC(=O)c1cccc(NC(=O)c2ccccc2C)c1 0.159
CCOc1ccccc1NC(=O)c1cccc(NC(=O)c2ccccc2)c1 0.184
COc1ccc(C(=O)Nc2cccc(NC(=O)c3cccc(C)c3)c2)cc1 0.18
Cc1cccc(C(=O)Nc2cccc(NC(=O)c3cccc(C)c3)c2)c1 0.203
Cc1cccc(C(=O)Nc2ccccc2NC(=O)c2ccccc2)c1 0.144
Cc1cccc(C(=O)Nc2cccc(NC(=O)c3ccccc3C(C)C)c2)c1 0.166
CCOc1ccccc1NC(=O)c1cccc(NC(=O)c2ccc(Cl)cc2)c1 0.181
COc1ccccc1C(=O)Nc1cccc(NC(=O)c2ccccc2)c1 0.162
O=C(Nc1cccc(NC(=O)c2ccccc2Cl)c1)c1ccccc1 0.169
O=C(Nc1cccc(NC(=O)c2ccoc2)c1)c1ccccc1 0.171
Cc1cccc(C(=O)Nc2cccc(NC(=O)c3ccccc3Cl)c2)c1 0.173
CCOc1ccccc1C(=O)Nc1cccc(NC(=O)c2ccccc2OC)c1 0.173
COc1ccccc1C(=O)Nc1cccc(NC(=O)c2ccccc2OC)c1 0.346
COc1ccccc1NC(=O)c1cccc(NC(=O)c2ccccc2)c1 0.168
Cc1cccc(C(=O)Nc2cccc(NC(=O)c3ccccc3OC(F)(F)F)c2)c1 0.178
COc1ccccc1NC(=O)c1cccc(NC(=O)C2CCCC2)c1 0.19
O=C(Nc1cccc(NC(=O)c2cccc(F)c2)c1)c1ccccc1 0.2
Cc1ccccc1C(=O)Nc1cccc(NC(=O)c2ccccc2)c1 0.195
